Common to all, as to experiment: NCI-60 one-dose screen, 48 h (100 = growth as untreated, 0 = no growth, -100 = all killed)
Common to all, as to details: 10 µM unless noted

The subject of assay [1] is RPMI-8226 leukemia.
Assay [2] deals with OVCAR-8 ovarian.
For assay [3], the system named is OVCAR-5 ovarian.
Assay [4] concerns OVCAR-4 ovarian.
Assay [5] has as its system SK-OV-3 ovarian.
Assay [6] relates to IGROV1 ovarian.
In assay [7] the test system is OVCAR-3 ovarian.
Assay [8] deals with HS 578T breast.
For assay [9], the system named is T-47D breast.
Assay [10] relates to NCI/ADR-RES ovarian.

Structures are written as SMILES. The panel holds about 83,000 compounds, 20% with a hit somewhere; the sample as a whole holds those more often.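 Single-concentration screen, 48 h exposure, 96-well plates. Endpoint: percent growth. Below 10 = active.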 A number with no mark means an inactive call. Activity calls are given as the source filed them.

As for `C=C(C)[C@@H]1CC[C@]2(C(=O)OCCOCCOCC[P+](c3ccccc3)(c3ccccc3)c3ccccc3)CC[C@]3(C)[C@H](CC[C@@H]4[C@@]5(C)CC[C@H](C)C(C)(C)[C@@H]5CC[C@]43C)[C@@H]12`, the growth in assay [1] is -59.3% (active); in assay [2] it was -81.3% (active); in assay [3], -72.2% (active); in assay [4], -85.6% (active); in assay [5], -96.9% (active); in assay [6], -70.5% (active). The growth was -91.7% (active) in assay [7], -39.2% (active) in assay [8] and -68.5% (active) in assay [9].

As for `O=C1CC(c2ccc(O)c(O)c2)Oc2cc(O)c([C@@H]3O[C@H](CO)[C@@H](O)[C@H](O)[C@H]3O)c(O)c21` (stereo not given in full), the growth is 99.3% in assay [1]; 101% in assay [2]; 98.7% in assay [3]; 101% in [4]; 103% in [5]; 109% in assay [6]. Also, the growth in assay [7] was 104%; in assay [8], 105%; in assay [9], 95.8%.

For `COc1ccc(/C=C/C(=O)C(CC2CCC2)C(=O)/C=C/c2ccc(OC)c(OC)c2)cc1OC`, the growth in assay [1] is -7.68% (active); in assay [2] it was 3.28% (active); in assay [3] it was -12.9% (active); in assay [4] it was 35.2%; in assay [5] it was 16.2%; in assay [6], -17.1% (active). Also, the growth in assay [7] is -33.2% (active); in [8], 25.4%; in [9], -5.5% (active).

On to `Cc1ccc(SC2c3ccc(C)cc3Oc3nc(N)c(C#N)c(N)c32)cc1` (stereo not given), for which the growth is 12.8% in assay [1]; 95% in [2]; 121% in assay [3]; 74.8% in assay [4]; 102% in [5]; 25.9% in assay [6]. For the same molecule, the growth in [7] was 55.2%; in assay [8] it was 96.2%; in [9] it was 16.8%.

Regarding `CCOC(=O)/C(=C/c1c(-c2ccccc2)[nH]c2ccccc12)C(=O)c1ccc(Cl)cc1`, the growth in assay [1] is -17.2% (active); in [2], 59.8%; in assay [3], 95.8%; in assay [4], 46.8%; in assay [5], 81.6%; in [6] it was 98.5%. Also, the growth was 38.5% in [7], 63.4% in assay [8], 45.4% in [10] and 24.9% in assay [9].

As to `CC(=O)OC[C@]12CC[C@@H](c3cn(Cc4ccc(Cn5cc([C@@H]6CC[C@]7(COC(C)=O)CC[C@]8(C)[C@H](CC[C@@H]9[C@@]%10(C)CC[C@H](OC(C)=O)C(C)(C)[C@@H]%10CC[C@]98C)[C@@H]67)nn5)cc4)nn3)[C@@H]1[C@H]1CC[C@@H]3[C@@]4(C)CC[C@H](OC(C)=O)C(C)(C)[C@@H]4CC[C@@]3(C)[C@]1(C)CC2`, the growth in [1] is 108%; in assay [2], 92%; in assay [3], 102%; in assay [4], 109%; in [5], 100%; in assay [6] it was 105%. The growth in [7] is 97.4%; in assay [8], 97.2%; in [9], 87.1%.

As for `CCOC(=O)C1=C(C)n2nc(CC#N)c(C#N)c2NC1c1ccc(CC)cc1` (stereo not given), the growth is 102% in assay [1]; 104% in assay [2]; 99.8% in assay [3]; 93.2% in assay [4]; 98.2% in assay [5]; 69.9% in assay [6]. The growth is 99.2% in [7], 115% in [8] and 94.9% in assay [9].

Regarding `CN(C)CCCn1c2c(c3cc(-c4ccco4)ccc3c1=O)C(=O)c1ccccc1-2`, the growth in [1] was 46.3%; in [2], 48%; in [3] it was 104%; in [4] it was 53%; in assay [5], 93.1%; in assay [6], 52.2%. The results for the growth in assay [7], in [8] and in assay [9] were 72%, 79.9% and 49.2%, respectively.

With `COc1cc(/C=C/C(=O)/C=C/c2cc3ccc(Cl)cc3n(Cc3ccccc3)c2=O)ccc1O`, the growth in [1] is -18.8% (active); in [2], 5.61% (active); in [3], 19.4%; in assay [4] it was 25.8%; in assay [5], 37.3%; in [6], 3.2% (active). Further, the figures for the growth in [7], in [8] and in assay [9] were -46.4% (active), 43.5% and 2.39% (active), respectively.

As to `O=C(O)C(C(=O)O)c1cccc2ccccc12`, the growth is 109% in [1]; 101% in assay [2]; 110% in assay [3]; 100% in [4]; 101% in assay [5]; 111% in assay [6]. Further, the growth in assay [7] is 112%; in assay [8], 102%; in assay [10], 98.9%; in assay [9] it was 92.7%.

With `Cc1cnc(SCc2ccc(Cl)cc2)[nH]c1=S`, the growth in [1] is 101%; in [2], 101%; in [3] it was 97.5%; in assay [4], 92.3%; in assay [5], 108%; in assay [6] it was 103%. In addition, the growth is 94.1% in [7], 112% in assay [8] and 88% in [9].

In the case of `CC(=O)c1ccc(NC(=O)CSc2nnc(-c3cc(-c4ccc(Cl)cc4)nc4ccccc34)o2)cc1`, the growth in [1] was 25.5%; in assay [2] it was 82%; in [3] it was 96.7%; in assay [4], 71.1%; in [5] it was 90.1%; in [6], 92.7%. The growth in assay [7] is 107%; in assay [8], 110%; in assay [9] it was 79.1%.

Turning to `C#C[C@@]1(O)[C@@H](CO)O[C@@H](n2cnc3c(-c4ccccc4)ncnc32)[C@@H]1O`, the growth in assay [1] was 106%; in assay [2], 107%; in assay [3] it was 101%; in assay [4], 98.5%; in assay [5], 105%; in [6] it was 106%. Besides, the growth is 107% in assay [7], 113% in [8] and 84% in assay [9].

Regarding `C=CCn1c(SCC(=O)Nc2ccc(C(=O)/C=C/c3cc(OC)c(OC)c(OC)c3)cc2)nnc1-c1ccccc1`, the growth was 5.73% (active) in assay [1]; 86.8% in assay [2]; 128% in [3]; 111% in assay [4]; 110% in assay [5]; 86.9% in [6]. Also, the growth in assay [7] was 82.3%; in [8] it was 102%; in assay [9], 78.8%.

Consider `O=C(Nc1nc(-c2ccccc2Cl)cs1)c1cc(-c2ccc(Br)cc2)nc2ccccc12`, for which the growth was 29% in assay [1]; 43.1% in [2]; 70.6% in assay [3]; 46.6% in assay [4]; 31.8% in assay [5]; 61.4% in assay [6]. For the same molecule, the growth was 47% in assay [7], 79.6% in [8] and 9.58% (active) in [9].

Take `Cc1nnc(/N=C2\NC(=O)/C(=C/c3ccsc3)S2)s1`: the growth was 94% in [1]; 104% in assay [2]; 107% in assay [3]; 90.6% in assay [4]; 89.5% in assay [5]; 90.7% in assay [6]. Besides, the growth in assay [7] is 93.3%; in assay [8] it was 96.4%; in [9], 84.4%.

As to `CCOC(=O)C1CCN(S(=O)(=O)/N=C2/NC(=O)NC2=C(Cl)Cl)CC1`, the growth is 6.17% (active) in assay [1]; 21.4% in assay [2]; 64% in assay [3]; 80% in assay [4]; 70.9% in assay [5]; -54.4% (active) in assay [6]. Also, the growth in assay [7] was -81.2% (active); in [8], 24.1%; in assay [9] it was 55%.

On to `O=C(Nc1ccccc1)NS(=O)(=O)c1c[nH]c(=S)[nH]c1=O`, for which the growth is 103% in assay [1]; 94.9% in assay [2]; 113% in [3]; 105% in assay [4]; 69.9% in [5]; 106% in assay [6]. Besides, the growth was 110% in [7], 108% in [8] and 75.1% in assay [9].

As to `Cc1c(Cl)cccc1NC(=O)c1sc2nc3c(cc2c1N)CCCCCC3`, the growth in [1] is 18.4%; in [2], 17.5%; in [3] it was 46.7%; in assay [4] it was 46.8%; in assay [5], 34.8%; in assay [6], 42.9%. Also, the values for the growth in assay [7], in [8] and in assay [9] were -18.1% (active), 24.6% and 40.2%, respectively.

On to `C=C1C(=O)O[C@H]2[C@H]1CC/C(COC(=O)c1c[nH]c3ccccc13)=C\CC[C@@]1(C)O[C@@H]21`, for which the growth was -27.4% (active) in [1]; 5% (active) in [2]; -25.3% (active) in assay [3]; -90.6% (active) in assay [4]; 68.9% in assay [5]; -56.2% (active) in [6]. The growth in assay [7] is -94.2% (active); in [8], 3.21% (active); in [9] it was -49.2% (active).

On to `CCC[S@@](=O)c1ccc2nc(NC(=O)OC)[nH]c2c1`, for which the growth in [1] is 95%; in [2], 77.1%; in [3] it was 102%; in assay [4] it was 98.9%; in [5], 63.6%; in assay [6], 91.3%. Moreover, the growth was 93.5% in assay [7], 91.2% in [8] and 78.1% in assay [9].

As to `COc1cc(C2=NN(C(C)=O)C(c3cccc(Nc4ccnc5cc(C(F)(F)F)ccc45)c3)C2)cc(OC)c1OC` (stereo not given), the growth in assay [1] is 20.8%; in assay [2] it was 56.1%; in assay [3], 82.7%; in assay [4] it was 52%; in [5] it was 69.3%; in [6], 62.4%. Further, the growth in [7] was 61.2%; in assay [8], 76.6%; in [9], 40.2%.

Regarding `COc1ccc(-n2cc(-c3ccc(Cl)c(Cl)c3)[nH]c2=O)cc1OC`, the growth in assay [1] was 97.6%; in assay [2] it was 94.6%; in [3], 90%; in [4], 89.9%; in [5] it was 101%; in assay [6], 102%. The growth is 111% in [7], 102% in assay [8], 105% in assay [10] and 92.1% in assay [9].

Turning to `N#C/C(=C/c1ccc(O)c([N+](=O)[O-])c1)c1nc(-c2ccc([N+](=O)[O-])cc2)cs1`, the growth in assay [1] was 9.81% (active); in assay [2], 48.4%; in [3] it was 108%; in assay [4], 34.1%; in assay [5], 38.9%; in assay [6], 55.9%. In addition, the growth in assay [7] is 23.5%; in assay [8] it was 44.2%; in assay [9], 11.2%.

For `c1ccc2nc(N3CCOCC3)c(N3CCCCC3)nc2c1`, the growth in assay [1] is 96.9%; in [2], 102%; in assay [3], 105%; in [4], 97.6%; in assay [5], 101%; in assay [6] it was 107%. For the same molecule, the growth in assay [7] was 103%; in assay [8] it was 96.9%; in assay [9], 75.9%.

`COc1ccc2nc(-c3ccc(OC)c(OC)c3)cc(-c3nnc(SCC(=O)Nc4ccc(/C(C)=N\O)cc4)n3-c3ccccc3)c2c1`: the growth in [1] was 47.7%; in [2], 72.4%; in assay [3] it was 102%; in assay [4], 95.5%; in [5], 101%; in assay [6], 28.1%. Besides, the growth in assay [7] is 87.8%; in assay [8] it was 72.2%; in assay [9], 45.8%.

For the molecule `CN1CCN(/C=C2\CC(C(=O)NCc3ccc(Cl)cc3Cl)NC2=O)CC1` (stereo not given), the growth in assay [1] was 93.9%; in [2], 99.1%; in assay [3], 110%; in assay [4] it was 110%; in assay [5], 107%; in assay [6], 109%. Besides, the figures for the growth in assay [7], in assay [8] and in assay [9] were 108%, 103% and 113%, respectively.

Consider `CC(C)(C)CC(C)(C)Cc1ccc(OCCOCC[N+](C)(C)Cc2ccccc2)cc1`, for which the growth in assay [1] was -53.4% (active); in assay [2] it was 22.8%; in assay [3] it was 74%; in assay [5], 46.9%; in assay [6], -16.7% (active); in assay [7], 0.137% (active). The growth in [8] was 26.3%; in [10] it was 99.9%; in assay [9], 0.793% (active).

For the origin of these results see PubChem BioAssay (NCI).
